Experimental data published in the supplement of paper PMC6897291.
Where a name gives a salt, the structure may show the parent alone.

Key:
[1] = tested on: U-2932; experiment: growth inhibition by drug alone (1 - RLU/untreated control) (fraction); higher = stronger inhibition; details: 177Lu-lilotomab satetraxetan 0 ug/ml
Outline: (§1)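 RIVA or U-2932 cells, untreated or pretreated 18 h with a radiolabelled anti-CD37 antibody conjugate (~600 MBq/mg; 0.5 µg/ml RIVA, 1 µg/ml U-2932), were washed and seeded at 3,000 cells/well on plates pre-printed with the Selleck Cambridge Cancer Compound library. Doses were 10/100 nM (RIVA) or 10/1,000 nM (U-2932). RealTime-Glo luminescence was read daily from day 3 after 1 h at 37°C. Growth inhibition is 1 − RLU/mean of 48 untreated no-drug wells per plate.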

[2] = tested on: RIVA; experiment: as above; details: 177Lu-lilotomab satetraxetan 0 ug/ml
Outline: as §1

[3] = tested on: U-2932; experiment: growth inhibition by drug plus 177Lu-lilotomab satetraxetan (1 - RLU/untreated control) (fraction); higher = stronger inhibition; details: 177Lu-lilotomab satetraxetan 1 ug/ml
Outline: as §1

[4] = tested on: RIVA; experiment: as above; details: 177Lu-lilotomab satetraxetan 0.5 ug/ml
Outline: as §1

`COc1c(C)cnc(Cn2cnc3c(Cl)nc(N)nc32)c1C` was tested, and the “growth inhibition by drug alone” value ([1]; 10 nM, time (day): 3) was 0.137, the “growth inhibition by drug alone” value ([1]; 10 nM, time (day): 4) was 0.0945 and the “growth inhibition by drug alone” value ([1]; 10 nM, time (day): 5) was 0.017. The “growth inhibition by drug alone” value ([1]; 10 nM, time (day): 6) was -0.0336, the “growth inhibition by drug alone” value ([1]; 1000 nM, time (day): 3) was 0.935 and the “growth inhibition by drug alone” value ([1]; 1000 nM, time (day): 4) was 0.979. For the same molecule, the “growth inhibition by drug alone” value ([1]; 1000 nM, time (day): 5) was 0.986, the “growth inhibition by drug alone” value ([1]; 1000 nM, time (day): 6) was 0.987 and the “growth inhibition by drug alone” value ([2]; 10 nM, time (day): 3) was -0.00355. For the same molecule, the “growth inhibition by drug alone” value ([2]; 10 nM, time (day): 4) was 0.0266, the “growth inhibition by drug alone” value ([2]; 10 nM, time (day): 5) was -0.0608 and the “growth inhibition by drug alone” value ([2]; 10 nM, time (day): 6) was -0.277. The “growth inhibition by drug alone” value ([2]; 100 nM, time (day): 3) was 0.0172, the “growth inhibition by drug alone” value ([2]; 100 nM, time (day): 4) was 0.0454 and the “growth inhibition by drug alone” value ([2]; 100 nM, time (day): 5) was 0.0061. The “growth inhibition by drug alone” value ([2]; 100 nM, time (day): 6) was -0.105, the “growth inhibition by drug plus 177Lu-lilotomab satetraxetan” value ([3]; 10 nM, time (day): 3) was -0.00351 and the “growth inhibition by drug plus 177Lu-lilotomab satetraxetan” value ([3]; 10 nM, time (day): 4) was 0.0579. The “growth inhibition by drug plus 177Lu-lilotomab satetraxetan” value ([3]; 10 nM, time (day): 5) was 0.0581, the “growth inhibition by drug plus 177Lu-lilotomab satetraxetan” value ([3]; 10 nM, time (day): 6) was 0.132 and the “growth inhibition by drug plus 177Lu-lilotomab satetraxetan” value ([3]; 1000 nM, time (day): 3) was 0.949. For the same molecule, the “growth inhibition by drug plus 177Lu-lilotomab satetraxetan” value ([3]; 1000 nM, time (day): 4) was 0.985, the “growth inhibition by drug plus 177Lu-lilotomab satetraxetan” value ([3]; 1000 nM, time (day): 5) was 0.988 and the “growth inhibition by drug plus 177Lu-lilotomab satetraxetan” value ([3]; 1000 nM, time (day): 6) was 0.989. For the same molecule, the “growth inhibition by drug plus 177Lu-lilotomab satetraxetan” value ([4]; 10 nM, time (day): 3) was 0.511, the “growth inhibition by drug plus 177Lu-lilotomab satetraxetan” value ([4]; 10 nM, time (day): 4) was 0.587 and the “growth inhibition by drug plus 177Lu-lilotomab satetraxetan” value ([4]; 10 nM, time (day): 5) was 0.6. The “growth inhibition by drug plus 177Lu-lilotomab satetraxetan” value ([4]; 10 nM, time (day): 6) was 0.607, the “growth inhibition by drug plus 177Lu-lilotomab satetraxetan” value ([4]; 100 nM, time (day): 3) was 0.471 and the “growth inhibition by drug plus 177Lu-lilotomab satetraxetan” value ([4]; 100 nM, time (day): 4) was 0.569. For the same molecule, the “growth inhibition by drug plus 177Lu-lilotomab satetraxetan” value ([4]; 100 nM, time (day): 5) was 0.584 and the “growth inhibition by drug plus 177Lu-lilotomab satetraxetan” value ([4]; 100 nM, time (day): 6) was 0.597.
In the case of `Cn1cc(-c2ccc3nnc(Sc4ccc5ncccc5c4)n3n2)cn1`, the “growth inhibition by drug alone” value ([1]; 10 nM, time (day): 3) was 0.0784, the “growth inhibition by drug alone” value ([1]; 10 nM, time (day): 4) was 0.0569 and the “growth inhibition by drug alone” value ([1]; 10 nM, time (day): 5) was -0.0234. For the same molecule, the “growth inhibition by drug alone” value ([1]; 10 nM, time (day): 6) was -0.0672, the “growth inhibition by drug alone” value ([1]; 1000 nM, time (day): 3) was 0.09 and the “growth inhibition by drug alone” value ([1]; 1000 nM, time (day): 4) was 0.0464. The “growth inhibition by drug alone” value ([1]; 1000 nM, time (day): 5) was -0.0633, the “growth inhibition by drug alone” value ([1]; 1000 nM, time (day): 6) was -0.0059 and the “growth inhibition by drug alone” value ([2]; 10 nM, time (day): 3) was 0.0128. For the same molecule, the “growth inhibition by drug alone” value ([2]; 10 nM, time (day): 4) was 0.0644, the “growth inhibition by drug alone” value ([2]; 10 nM, time (day): 5) was 0.0167 and the “growth inhibition by drug alone” value ([2]; 10 nM, time (day): 6) was -0.227. The “growth inhibition by drug alone” value ([2]; 100 nM, time (day): 3) was -0.0367, the “growth inhibition by drug alone” value ([2]; 100 nM, time (day): 4) was 0.0223 and the “growth inhibition by drug alone” value ([2]; 100 nM, time (day): 5) was 0.00017. The “growth inhibition by drug alone” value ([2]; 100 nM, time (day): 6) was -0.0611, the “growth inhibition by drug plus 177Lu-lilotomab satetraxetan” value ([3]; 10 nM, time (day): 3) was 0.0469 and the “growth inhibition by drug plus 177Lu-lilotomab satetraxetan” value ([3]; 10 nM, time (day): 4) was 0.105. For the same molecule, the “growth inhibition by drug plus 177Lu-lilotomab satetraxetan” value ([3]; 10 nM, time (day): 5) was 0.177, the “growth inhibition by drug plus 177Lu-lilotomab satetraxetan” value ([3]; 10 nM, time (day): 6) was 0.212 and the “growth inhibition by drug plus 177Lu-lilotomab satetraxetan” value ([3]; 1000 nM, time (day): 3) was 0.0614. The “growth inhibition by drug plus 177Lu-lilotomab satetraxetan” value ([3]; 1000 nM, time (day): 4) was 0.085, the “growth inhibition by drug plus 177Lu-lilotomab satetraxetan” value ([3]; 1000 nM, time (day): 5) was 0.142 and the “growth inhibition by drug plus 177Lu-lilotomab satetraxetan” value ([3]; 1000 nM, time (day): 6) was 0.222. For the same molecule, the “growth inhibition by drug plus 177Lu-lilotomab satetraxetan” value ([4]; 10 nM, time (day): 3) was 0.61, the “growth inhibition by drug plus 177Lu-lilotomab satetraxetan” value ([4]; 10 nM, time (day): 4) was 0.637 and the “growth inhibition by drug plus 177Lu-lilotomab satetraxetan” value ([4]; 10 nM, time (day): 5) was 0.638. The “growth inhibition by drug plus 177Lu-lilotomab satetraxetan” value ([4]; 10 nM, time (day): 6) was 0.635, the “growth inhibition by drug plus 177Lu-lilotomab satetraxetan” value ([4]; 100 nM, time (day): 3) was 0.458 and the “growth inhibition by drug plus 177Lu-lilotomab satetraxetan” value ([4]; 100 nM, time (day): 4) was 0.538. For the same molecule, the “growth inhibition by drug plus 177Lu-lilotomab satetraxetan” value ([4]; 100 nM, time (day): 5) was 0.561 and the “growth inhibition by drug plus 177Lu-lilotomab satetraxetan” value ([4]; 100 nM, time (day): 6) was 0.584.
`O=C(c1ccc(OCCN2CCCCC2)cc1)c1c(-c2ccc(O)cc2)sc2cc(O)ccc12` [Evista (Raloxifene Hydrochloride)] was tested, and the “growth inhibition by drug alone” value ([1]; 10 nM, time (day): 3) was 0.0697, the “growth inhibition by drug alone” value ([1]; 10 nM, time (day): 4) was 0.04 and the “growth inhibition by drug alone” value ([1]; 10 nM, time (day): 5) was -0.0859. The “growth inhibition by drug alone” value ([1]; 10 nM, time (day): 6) was -0.131, the “growth inhibition by drug alone” value ([1]; 1000 nM, time (day): 3) was -0.0629 and the “growth inhibition by drug alone” value ([1]; 1000 nM, time (day): 4) was -0.0257. For the same molecule, the “growth inhibition by drug alone” value ([1]; 1000 nM, time (day): 5) was -0.102, the “growth inhibition by drug alone” value ([1]; 1000 nM, time (day): 6) was -0.132 and the “growth inhibition by drug alone” value ([2]; 10 nM, time (day): 3) was 0.0573. For the same molecule, the “growth inhibition by drug alone” value ([2]; 10 nM, time (day): 4) was -0.0405, the “growth inhibition by drug alone” value ([2]; 10 nM, time (day): 5) was -0.151 and the “growth inhibition by drug alone” value ([2]; 10 nM, time (day): 6) was -0.472. For the same molecule, the “growth inhibition by drug alone” value ([2]; 100 nM, time (day): 3) was -0.0542, the “growth inhibition by drug alone” value ([2]; 100 nM, time (day): 4) was -0.0819 and the “growth inhibition by drug alone” value ([2]; 100 nM, time (day): 5) was -0.167. The “growth inhibition by drug alone” value ([2]; 100 nM, time (day): 6) was -0.432, the “growth inhibition by drug plus 177Lu-lilotomab satetraxetan” value ([3]; 10 nM, time (day): 3) was -0.0103 and the “growth inhibition by drug plus 177Lu-lilotomab satetraxetan” value ([3]; 10 nM, time (day): 4) was 0.0219. The “growth inhibition by drug plus 177Lu-lilotomab satetraxetan” value ([3]; 10 nM, time (day): 5) was 0.0239, the “growth inhibition by drug plus 177Lu-lilotomab satetraxetan” value ([3]; 10 nM, time (day): 6) was 0.0818 and the “growth inhibition by drug plus 177Lu-lilotomab satetraxetan” value ([3]; 1000 nM, time (day): 3) was -0.103. The “growth inhibition by drug plus 177Lu-lilotomab satetraxetan” value ([3]; 1000 nM, time (day): 4) was 0.0136, the “growth inhibition by drug plus 177Lu-lilotomab satetraxetan” value ([3]; 1000 nM, time (day): 5) was -0.0473 and the “growth inhibition by drug plus 177Lu-lilotomab satetraxetan” value ([3]; 1000 nM, time (day): 6) was -0.104. For the same molecule, the “growth inhibition by drug plus 177Lu-lilotomab satetraxetan” value ([4]; 10 nM, time (day): 3) was 0.368, the “growth inhibition by drug plus 177Lu-lilotomab satetraxetan” value ([4]; 10 nM, time (day): 4) was 0.48 and the “growth inhibition by drug plus 177Lu-lilotomab satetraxetan” value ([4]; 10 nM, time (day): 5) was 0.511. For the same molecule, the “growth inhibition by drug plus 177Lu-lilotomab satetraxetan” value ([4]; 10 nM, time (day): 6) was 0.525, the “growth inhibition by drug plus 177Lu-lilotomab satetraxetan” value ([4]; 100 nM, time (day): 3) was 0.425 and the “growth inhibition by drug plus 177Lu-lilotomab satetraxetan” value ([4]; 100 nM, time (day): 4) was 0.482. For the same molecule, the “growth inhibition by drug plus 177Lu-lilotomab satetraxetan” value ([4]; 100 nM, time (day): 5) was 0.477 and the “growth inhibition by drug plus 177Lu-lilotomab satetraxetan” value ([4]; 100 nM, time (day): 6) was 0.447.
